# Assay results published in PubChem BioAssay AID540299 (ICCB-Longwood Screening Facility, Harvard Medical School, 2011).
# Among all 100,000 compounds or so, about 440 (0.44%) were called active. The sample as a whole holds a higher share of actives than the screen did. A number with no mark means an inactive call. Cut-off read from the data, not from the text of the source: active = inhibition above about 21% (passing the limit was not always enough); inactive = the rest.
# Biological target: 1,4-dihydroxy-2-naphthoyl-CoA synthase (Mycobacterium tuberculosis (strain ATCC 25618 / H37Rv)) (UniProt P9WNP5)
# Test: M. tuberculosis MenB inhibitors, primary screen, biochemical, absorbance (AID 540299)
# Settings: MenB enzyme assay, absorbance read-out; hits give high values; concentration not given here
# 1,4-dihydroxy-2-naphthoyl-CoA synthase (Mycobacterium tuberculosis (strain ATCC 25618 / H37Rv)), sequence (P9WNP5 whole entry, looked up): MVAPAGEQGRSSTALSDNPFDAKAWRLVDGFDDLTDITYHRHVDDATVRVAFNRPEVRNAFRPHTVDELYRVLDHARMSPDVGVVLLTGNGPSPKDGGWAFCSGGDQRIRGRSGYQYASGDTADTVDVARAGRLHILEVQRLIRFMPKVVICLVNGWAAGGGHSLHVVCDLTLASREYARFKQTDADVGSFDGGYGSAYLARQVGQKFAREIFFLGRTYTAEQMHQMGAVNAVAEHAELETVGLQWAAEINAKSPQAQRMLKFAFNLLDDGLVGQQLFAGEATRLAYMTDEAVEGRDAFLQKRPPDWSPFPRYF
row,SMILES,inhibition
1,COc1ccc(-c2noc(N3CCN(c4ccc(OC)cc4)CC3)n2)cc1,1.43%
2,C=CCn1c(=NC(C)=O)sc2cc(F)ccc21,-10.2%
3,COc1ccc(S(=O)(=O)N(C)C)cc1,-20.5%
4,COc1ccc(CNCC(O)c2nnn(C)n2)cc1OC (centres undefined),-32.7%
5,CCNc1nnc(-c2ccc(C)cc2)s1,-8.94%
6,CCN(CC)CCn1c2ccccc2c2nc3cc(C(=O)O)ccc3nc21,-8.07%
7,Cc1nc2ccc(NC(=O)CC(C)(C)C)cc2s1,-7.18%
8,CCOC(CSc1nnc2c3ccccc3n(CC)c2n1)OCC,-14%
9,Cc1cc(N2CCN(C3CCCCC3)CC2)c2nncn2n1,0.645%
10,CCNC(=S)N1CCn2cccc2C1c1cccs1 (centres undefined),-29%
11,O=C(O)/C(=C/C(=O)c1ccc(F)cc1)Nc1ccc2[nH]c(=O)[nH]c2c1,-9.19%
12,Cc1cc(C)nc(N2CCCC(C)C2)n1 (centres undefined),-26.5%
13,CCO/C(C)=N\Oc1nc2nonc2nc1O/N=C(/C)OCC,28.8% (active)
14,COc1ccc2c(CC(=O)OCC(=O)Nc3c(C)n(C)n(-c4ccccc4)c3=O)coc2c1,-0.895%
15,CCc1cc(CC)c(CO)c(CC)c1/C=N/O,-27%
16,CCN(CC)C(=O)N1CCc2cc(OC)c(OC)cc2C1c1cc2cc(C)ccc2n(C(=O)N(CC)CC)c1=O (centres undefined),4.68%
17,CC1CN(C(=O)COC(=O)c2c(F)cccc2F)CC(C)O1 (centres undefined),-14.9%
18,O=C(O)/C(=C/C(=O)c1ccccc1)Nc1ccc(OC(F)(F)F)cc1,32.1% (active)
19,C/C(=C\C(=O)c1ccccc1)Nc1cccc(O)c1,-47%
20,NS(=O)(=O)c1ccc(NC(=O)Cc2ccccc2F)cc1,-21.5%
21,O=C(c1cccs1)N1CCCn2c(SCc3ccccc3Cl)nnc21,-21.4%
22,CN1C(C(=O)NC2CCCC2)=CC(c2cccs2)=NS1(=O)=O,-18.8%
23,O=C(c1ccccc1)N1CCN(c2cccc(Cl)c2)CC1,-21%
24,Cn1c(=O)c(=O)n(C)c2cc(N3CCCCC3)c(NS(=O)(=O)c3ccc(Br)s3)cc21,-15.3%
25,COc1cc(C(=O)Nc2ccc3nc(N4CCN(c5ncccn5)CC4)cc(C)c3c2)cc(OC)c1OC,2.12%

row,SMILES,inhibition
1,CC(NCCN1CCOCC1)C(=O)NC1CCCCC1 (centres undefined),35.5% (active)
2,CN(C)c1ccc(/C=N/NC(=O)NC23CC4CC(CC(C4)C2)C3)cc1,-17%
3,Fc1ccc(CNCc2ccccn2)cc1,-6.84%
4,COc1cccc2c(C)nc(NC3=NCN(CC4CCCO4)CN3)nc12 (centres undefined),-8.02%
5,N#CCSc1ccccc1NC(=O)CN1CCc2sccc2C1c1cccs1 (centres undefined),-20.8%
6,O=C(O)CSc1ccc2nnc(-c3ccc(F)cc3)n2n1,-23.7%
7,COc1ccc(N(CCC#N)S(=O)(=O)c2ccc(Cl)cc2)cc1,34.8% (active)
8,C=CCSc1nnc(NC(=O)CSc2nc(C)cc(=O)[nH]2)s1,-17%
9,O=S(=O)(c1cccs1)N(c1ccccc1)C(F)F,9.14%
10,O=C(Cn1c(=O)oc2ccccc21)N(Cc1ccco1)CC1CCCO1 (centres undefined),2.87%
11,CCCN(CCC)C(=O)c1cc(-c2ccccc2)n[nH]1,2.47%
12,CCCC(CCC)C(=O)Nc1ccc(NC(=O)c2ccco2)cc1,34.4% (active)
13,CC(c1ccccc1)n1cnc2c(oc3ccccc32)c1=O (centres undefined),7.36%
14,CCn1nnnc1SCC(=O)c1ccc(C)cc1C,33.1% (active)
15,CS(=O)(=O)Cc1ccccc1,28.2% (active)
16,O=C1C=C/C(=N\OC(=O)c2ccccc2)C2=C1C1C=CC2C1 (centres undefined),-24.3%
17,CC(C)c1ccc(S(=O)(=O)N2CCN(S(=O)(=O)c3ccc(C(C)C)cc3)C(C)C2)cc1 (centres undefined),-17.6%
18,N#Cc1cc(Cl)c2c(c1)OCCO2,-39.8%
19,Cc1ccc(-c2csc3ncnc(NCCO)c23)cc1,-19.8%
20,Cc1ccc(NC(=O)CC(C)S(=O)(=O)c2ccc3c(c2)SCC(=O)N3)cc1 (centres undefined),-27.7%
21,CN1C(=O)C(C)(C)c2cc(S(=O)(=O)NCCc3ccco3)ccc21,-23.9%
22,CC(C)[C@H](NC(N)=O)C(=O)Nc1ccc(Cl)c(Cl)c1,-13.2%
23,CN(CC(=O)Nc1ccccc1SCC#N)Cc1ccc(-c2ccc(Br)cc2)o1,30.3% (active)
24,CN1CCN(n2c(-c3ccc(Cl)cc3)csc2=Nc2ccccc2)CC1,-4.88%
25,COc1cccc(-n2c(=S)sc3c(=O)n4[nH]c(=O)c5ccccc5c4nc32)c1,-24.4%

row,SMILES,inhibition
1,CCN1C(=O)C2(Sc3ccccc3C2=O)C(=O)N(CC)C1=S,-6.71%
2,Cc1cc(C(=O)N2CCCC2)on1,-1.16%
3,O=C(On1c(-c2ccccc2)nc2ccccc2c1=O)c1cccc(C(F)(F)F)c1,11.4%
4,Cc1cc(NC(=O)[C@H](C)NC(=O)c2ccco2)ccc1Br,0.245%
5,O=C1Nc2ccccc2S/C1=C\C(=O)N1CCc2ccccc2C1,-6.55%
6,CCN(c1ccccc1)S(=O)(=O)c1cccc(C(=O)O)c1,-9.9%
7,CCN(CC)C(=O)COc1ccc(/C(C)=N/NC(=O)Cc2ccccc2)cc1,-14.7%
8,CCC(=O)c1c(O)ccc2c(C)cc(=O)oc12,2.91%
9,CCOC(=O)C1(Cc2ccc(O)cc2)NC(c2ccccc2F)C2C(=O)N(C)C(=O)C21 (centres undefined),-10.9%
10,C/[N+]([O-])=C\c1ccc(-c2ccccc2)cc1,-18.5%
11,CC1Sc2nnc(-c3ccc(OC(F)F)cc3)n2N=C1c1ccc(NS(C)(=O)=O)cc1 (centres undefined),-9.43%
12,COc1ccccc1OCC(O)CN1CCOCC1 (centres undefined),34.9% (active)
13,CCOC(=O)c1c(NC(=O)c2cc(-n3cnnc3)ccc2Cl)sc2c1CCCC2,-11.9%
14,CC1CCCCN1C(=O)c1ccc2ccccc2n1 (centres undefined),-16.5%
15,N#Cc1nc(NC(=O)c2cc(-c3cccs3)nc3ccccc23)[nH]c1C#N,-0.59%
16,O/N=C(/c1ccccc1)c1ccccn1,17.8%
17,CC1(C)CC(=O)C2=C(C1)N=C1SCCC(=O)N1C2c1ccc(Br)cc1 (centres undefined),-1.14%
18,Cc1cc(C)n(CC(O)CNCc2ccco2)n1 (centres undefined),-21.2%
19,Cc1ccc2[nH]c(=O)c(C(c3nnnn3C3CCCC3)N(C)C3CCCCC3)cc2c1 (centres undefined),3.2%
20,O=C1CC2NCCc3cccc1c32 (centres undefined),-9.34%
21,O=S(=O)(NCCc1ccccc1)c1ccccc1,10.7%
22,O=C(O)CC(c1ccccc1)c1cc(Cl)ccc1O (centres undefined),2.19%
23,O=C(c1ccco1)N1CCCCCCC1,1.17%
24,Cc1ccccc1Cn1nnc(-c2ccncc2)n1,-48.5%
25,OC(COc1ccc(Cl)cc1)C(O)C(O)c1cnn(-c2ccccc2)n1 (centres undefined),-25.4%

row,SMILES,inhibition
1,Cc1ccc2oc(=O)c3cnn(CC(=O)n4c(C)cc5ccccc54)c3c2c1,-3.43%
2,CCCCn1c(N)c(N2CCOCC2)c(=O)n(CC(=O)NCCc2ccccc2)c1=O,2.85%
3,CC(=O)NC1C(Oc2ccccc2)OC(CO)C(O)C1O (centres undefined),-6.61%
4,Cc1cc(C)nc(SCC(=O)N2CCCC2c2cccs2)n1 (centres undefined),-1.45%
5,COc1cccc(-c2noc(NCCN3CCOCC3)n2)c1,-12.4%
6,NCCN1C(=O)S/C(=C/c2cccs2)C1=O,-14.2%
7,COc1ccc(C(=O)NNc2nnc(C(C)(C)C)c(=O)n2N)cc1,1.4%
8,CCc1ccc(-c2nnn(Cc3nn[nH]n3)n2)cc1,42.6% (active)
9,C=CCN(CC=C)C(=O)CSc1nnnn1-c1ccc(C)cc1C,-1.92%
10,CC(C)c1cc(C(=O)O)on1,31.1% (active)
11,COc1cc(C)cc(CN2CCN(S(=O)(=O)c3ccccc3C#N)CC2)c1O,-41.6%
12,Cn1c(=N)n(CC(=O)C23CC4CC(CC(C4)C2)C3)c2ccccc21,-12%
13,COc1ccccc1COCC(O)CN1CCC(=O)CC1 (centres undefined),-22.7%
14,CCC(/C=N/N1C(=O)c2ccccc2C1=O)CC,4.86%
15,Cc1ccccc1NC(=O)COC(=O)c1ccccc1,4.34%
16,COCC(=O)N(CCc1ccccc1)Cc1cc2cccc(C)c2n2nnnc12,5.43%
17,N#CC1=C(N)/C(=C\c2ccc(Cl)c(Cl)c2)SC1=N,-31%
18,CC1CCNC(c2cccn2C)CC1 (centres undefined),-2.11%
19,Cc1nnc(NC(=O)CSc2nnc(CNC(=O)c3ccccc3F)n2C)s1,27.8%
20,O=C(O)c1ccc(NC(=O)C2CC2)cc1,0%
21,COC(=O)c1ccc(NC(=O)C(C(C)C)N2C(=O)c3ccccc3C2=O)cc1 (centres undefined),0.235%
22,c1cc(-c2nn[nH]n2)ccc1CN1CCCCC1,-0.56%
23,O=CN/N=C/c1cn(-c2cccs2)nc1-c1ccccc1,-3.73%
24,Clc1ncn(CCOc2ccccc2)c1Cl,3.99%
